Measurements reported in PubChem BioAssay AID1159580 (chemical genetic matrix, 2015).
The whole screen tested about 5,500 compounds, of which about 2,000 (36%) were called active. Not shown: some 18% with an inconclusive outcome. Rule as the data show it: active = normalized growth mostly below about 0.91 (no sharp cut-off); inconclusive = no clear call, values can overlap the other calls; inactive = mostly above about 0.92. This is one part of the list.

Experiment: chemical genetic growth profiling, strain panel (AID 1159580);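 also: tested at 20 µM; growth read once vehicle control cultures reached saturation at 30 °C; 1 = growth at the plate median or of vehicle wells; lower values mean less growth of the strain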
Details: growth OD

Measured: normalized growth

COc1ccc2c(c1)[nH]c1c(C)nccc12
inactive: S. cerevisiae deletion strains, locus YJR075W, strain HOC1, hits give low values 1.02 | S. cerevisiae deletion strains, locus YKL009W, strain mrt4, hits give low values 0.954 | S. cerevisiae deletion strains, locus YKL068W, hits give low values 0.978 | S. cerevisiae deletion strains, locus YKL085W, strain MDH1 (second series), hits give low values 0.979 | S. cerevisiae deletion strains, locus YKL085W, strain MDH1, hits give low values 0.979 | S. cerevisiae deletion strains, locus YKL160W, strain elf1, hits give low values 0.996 | S. cerevisiae deletion strains, locus YKL190W, strain CNB1, hits give low values 1.01 | S. cerevisiae deletion strains, locus YKR001C, strain vps1, hits give low values 0.962 | S. cerevisiae deletion strains, locus YKR026C, strain gcn3, hits give low values 0.978 | S. cerevisiae deletion strains, locus YKR091W, strain srl3, hits give low values 0.996 | S. cerevisiae deletion strains, locus YLL001W, strain dnm1, hits give low values 0.987 | S. cerevisiae deletion strains, locus YLL026W, hits give low values 0.993 | S. cerevisiae deletion strains, locus YLL041C, strain sdh2, hits give low values 0.993 | S. cerevisiae deletion strains, locus YLR027C, strain aat2, hits give low values 0.992 | S. cerevisiae deletion strains, locus YLR039C, strain RIC1, hits give low values 1.22 | S. cerevisiae deletion strains, locus YLR058C, strain SHM2, hits give low values 1.01 | S. cerevisiae deletion strains, locus YLR102C, strain apc9, hits give low values 0.981 | S. cerevisiae deletion strains, locus YLR113W, strain HOG1, hits give low values 1 | S. cerevisiae deletion strains, locus YLR221C, strain rsa3, hits give low values 0.995 | S. cerevisiae deletion strains, locus YLR258W, strain gsy2, hits give low values 0.995 | S. cerevisiae deletion strains, locus YLR262C, strain YPT6 (second series), hits give low values 1.03 | S. cerevisiae deletion strains, locus YLR262C, strain YPT6, hits give low values 1.21 | S. cerevisiae deletion strains, locus YLR268W, strain sec22, hits give low values 1 | S. cerevisiae deletion strains, locus YLR320W, strain mms22, hits give low values 1 | S. cerevisiae deletion strains, locus YLR330W, strain CHS5, hits give low values 0.997 | S. cerevisiae deletion strains, locus YLR342W, strain FKS1 (second series), hits give low values 1.02 | S. cerevisiae deletion strains, locus YLR342W, strain FKS1, hits give low values 1 | S. cerevisiae deletion strains, locus YLR357W, strain rsc2, hits give low values 0.978 | S. cerevisiae deletion strains, locus YLR370C, strain arc18, hits give low values 1 | S. cerevisiae deletion strains, locus YLR371W, strain rom2, hits give low values 0.979 | S. cerevisiae deletion strains, locus YLR384C, strain iki3, hits give low values 0.999 | S. cerevisiae deletion strains, locus YLR418C, strain cdc73, hits give low values 1.03 | S. cerevisiae deletion strains, locus YML016C, strain PPZ1, hits give low values 1.01 | S. cerevisiae deletion strains, locus YML032C, strain rad52, hits give low values 0.926 | S. cerevisiae deletion strains, locus YML120C, strain ndi1, hits give low values 1 | S. cerevisiae deletion strains, locus YML124C, strain tub3, hits give low values 0.982 | S. cerevisiae deletion strains, locus YMR058W, strain fet3, hits give low values 0.983 | S. cerevisiae deletion strains, locus YMR078C, strain ctf18, hits give low values 0.976 | S. cerevisiae deletion strains, locus YMR125W, strain sto1, hits give low values 0.975 | S. cerevisiae deletion strains, locus YMR129W, hits give low values 0.988 | S. cerevisiae deletion strains, locus YMR205C, strain PFK2, hits give low values 0.999 | S. cerevisiae deletion strains, locus YMR223W, strain ubp8, hits give low values 0.962 | S. cerevisiae deletion strains, locus YMR231W, strain pep5, hits give low values 1.01 | S. cerevisiae deletion strains, locus YMR263W, strain SAP30, hits give low values 1.01 | S. cerevisiae deletion strains, locus YMR307W, strain GAS1, hits give low values 1.12 | S. cerevisiae deletion strains, locus YNL067W, strain RPL9B, hits give low values 0.971 | S. cerevisiae deletion strains, locus YNL071W, strain lat1, hits give low values 0.991 | S. cerevisiae deletion strains, locus YNL128W, strain TEP1, hits give low values 1.03 | S. cerevisiae deletion strains, locus YNL153C, strain GIM3, hits give low values 1.02 | S. cerevisiae deletion strains, locus YNL183C, strain NPR1, hits give low values 0.982 | S. cerevisiae deletion strains, locus YNL209W, strain ssb2, hits give low values 0.996 | S. cerevisiae deletion strains, locus YNL233W, strain BNI4, hits give low values 1.01 | S. cerevisiae deletion strains, locus YNL248C, strain rpa49, hits give low values 0.966 | S. cerevisiae deletion strains, locus YNL250W, strain rad50, hits give low values 0.986 | S. cerevisiae deletion strains, locus YNL271C, strain bni1, hits give low values 0.991 | S. cerevisiae deletion strains, locus YNL298W, strain CLA4, hits give low values 0.968 | S. cerevisiae deletion strains, locus YNL307C, strain MCK1, hits give low values 0.967 | S. cerevisiae deletion strains, locus YNL322C, strain KRE1 (second series), hits give low values 1 | S. cerevisiae deletion strains, locus YNL322C, strain KRE1, hits give low values 1.01 | S. cerevisiae deletion strains, locus YNR049C, strain mso1, hits give low values 0.997 | S. cerevisiae deletion strains, locus YNR052C, strain pop2, hits give low values 0.961 | S. cerevisiae deletion strains, locus YOL006C, strain TOP1, hits give low values 0.963 | S. cerevisiae deletion strains, locus YOL012C, strain htz1 1.03 | S. cerevisiae deletion strains, locus YOL147C, strain pex11, hits give low values 0.984 | S. cerevisiae deletion strains, locus YOR001W, strain rrp6, hits give low values 1.02 | S. cerevisiae deletion strains, locus YOR061W, strain CKA2, hits give low values 1.04 | S. cerevisiae deletion strains, locus YOR069W, strain VPS5, hits give low values 1 | S. cerevisiae deletion strains, locus YOR070C, strain gyp1, hits give low values 0.995 | S. cerevisiae deletion strains, locus YOR080W, strain dia2, hits give low values 1.01 | S. cerevisiae deletion strains, locus YOR083W, strain WHI5, hits give low values 0.996 | S. cerevisiae deletion strains, locus YOR106W, strain vam3, hits give low values 0.983 | S. cerevisiae deletion strains, locus YOR136W, strain idh2, hits give low values 0.971 | S. cerevisiae deletion strains, locus YOR144C, strain elg1, hits give low values 0.988 | S. cerevisiae deletion strains, locus YOR184W, strain ser1, hits give low values 0.953 | S. cerevisiae deletion strains, locus YOR231W, strain MKK1, hits give low values 1 | S. cerevisiae deletion strains, locus YOR265W, strain rbl2, hits give low values 0.996 | S. cerevisiae deletion strains, locus YOR270C, strain vph1, hits give low values 0.974 | S. cerevisiae deletion strains, locus YOR290C, strain snf2, hits give low values 0.99 | S. cerevisiae deletion strains, locus YOR316C, strain cot1, hits give low values 0.985 | S. cerevisiae deletion strains, locus YPL051W, strain arl3, hits give low values 0.986 | S. cerevisiae deletion strains, locus YPL055C, strain LGE1, hits give low values 1.02 | S. cerevisiae deletion strains, locus YPL078C, strain atp4, hits give low values 0.995 | S. cerevisiae deletion strains, locus YPL106C, strain sse1, hits give low values 0.972 | S. cerevisiae deletion strains, locus YPL240C, strain hsp82, hits give low values 0.981 | S. cerevisiae deletion strains, locus YPL241C, strain CIN2, hits give low values 1.01 | S. cerevisiae deletion strains, locus YPL256C, strain CLN2, hits give low values 1.01 | S. cerevisiae deletion strains, locus YPR119W, strain clb2, hits give low values 0.988 | S. cerevisiae deletion strains, locus YPR141C, strain kar3, hits give low values 0.979 | S. cerevisiae deletion strains, locus YPR163C, strain tif3, hits give low values 0.975 | S. cerevisiae deletion strains, locus YPR167C, strain met16, hits give low values 1 | S. cerevisiae deletion strains, strain wtn01, hits give low values 0.998 | S. cerevisiae strains, strain wild type, hits give low values 0.998
